Sm TGR block: inhibitors of Schistosoma mansoni thioredoxin glutathione reductase | AID 485364 | 3% of 360,000 active | Potency, µM (series often up to 114 µM), hits mostly inhibitors | purified TGR, DTNB reduction, TNB absorbance 405 nm; further: nearly all actives have a fitted effect of over 60% in size
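First, TGR (20 nM dispensed) and NADPH were mixed with compound. Second, a 15 min room-temperature incubation followed. Third, further NADPH and then DTNB were added to start the reaction. Finally, TNB absorbance was monitored kinetically.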
AmpC detergent: inhibitors of E. coli AmpC beta-lactamase with detergent. P00811. Potency, µM (highest dose often 114 µM), usual class: inhibitors. AmpC hydrolysis of nitrocefin, absorbance 480 nm, 0.01% Triton. 0.041% of 370,000 active; further: nearly all actives have a fitted effect of over 25% in size
Target sequence (P00811 whole entry, looked up): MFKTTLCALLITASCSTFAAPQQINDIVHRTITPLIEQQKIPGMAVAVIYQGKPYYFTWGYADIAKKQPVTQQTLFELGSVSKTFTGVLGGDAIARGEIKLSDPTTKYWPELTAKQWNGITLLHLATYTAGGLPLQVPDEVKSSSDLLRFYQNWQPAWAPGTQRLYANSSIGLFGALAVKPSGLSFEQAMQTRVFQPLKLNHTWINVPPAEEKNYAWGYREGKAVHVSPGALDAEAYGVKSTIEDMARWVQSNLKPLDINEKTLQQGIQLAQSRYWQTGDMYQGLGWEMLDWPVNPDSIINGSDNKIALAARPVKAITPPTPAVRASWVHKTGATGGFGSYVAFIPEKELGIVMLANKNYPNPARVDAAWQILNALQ
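20 mM phosphate pH 7.0 + 0.01% (detergent screen) or 0.0001% Triton X-100; 5.3 nM AmpC reagent; cpd preinc 15 min RT; nitrocefin (800 uM stock) to start; A480 q20 s × 4 min; Activity was normalised to no-enzyme and no-compound control wells.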
AmpC inh no detg: inhibitors of E. coli AmpC beta-lactamase without detergent. Potency, µM (doses to about 57.1 µM), actives largely listed as inhibitors. P00811. 0.52% of 330,000 active. AmpC nitrocefin hydrolysis, absorbance 480 nm, 0.0001% Triton; further: nearly all actives have a fitted effect of over 20% in size
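AmpC (5.3 nM in the dispensed reagent) in 20 mM phosphate pH 7.0 with 0.01% (detergent screen) or 0.0001% Triton X-100 was preincubated with compounds for 15 min at room temperature. Nitrocefin was then added from an 800 uM solution, and hydrolysis was followed at 480 nm.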
Each line names hits and unclear results; the compound was inactive in the other large screens. The list is not random: actives were taken first. Their share in the collection is about 3.3%. The call rests on the fitted dose curve; in most records, active means well fitted curve in the direction sought with a large enough effect; inconclusive means small, poorly fitted or top-dose-only effect, or another doubt; inactive means no such curve, though single readings can be large; an effect the other way counts as inactive or inconclusive.

CCN=C1S/C(=C/c2ccc(-c3ccc(F)cc3)o2)C(=O)N1CC	Sm TGR block 44.7µM
COc1cc2c(cc1OC)CN(C(=O)c1ccco1)CC2	Sm TGR block inconclusive
C=CCn1c(N)cc(=O)nc1SCC(=O)N1CCN(c2ccc(F)cc2)CC1	Sm TGR block 28.2µM
COc1ccc(-c2nc(CS(=O)CC(=O)NCc3ccco3)c(C)o2)cc1OC (configuration not stated)	Sm TGR block inconclusive, AmpC detergent inconclusive
N#CCC(=O)N/N=C\c1cccc(OC/C=C/c2ccccc2)c1	AmpC inh no detg 12.6µM
Cc1ccc(S(=O)(=O)c2c(C)cc(C)[nH]c2=O)c(C)c1	none
O=C(/C=C/c1ccccc1)N(Cc1cccc(Cl)c1)C1CCS(=O)(=O)C1 (configuration not stated)	none
CC(=O)Nc1ccc(/C(C)=N/NC(=O)c2ccccc2Cl)cc1	none
Nc1c2nc(-c3ccccc3)[nH]c(=O)c2nc(=O)n1-c1ccccc1	none
COc1cccc(CN2CCN(CCCc3ccccc3)C(CCO)C2)c1O (configuration not stated)	none
CCCc1nc2cc3c(cc2[nH]1)n(C)c(=O)n3C	Sm TGR block 22.4µM
Cc1ccc(NC(=O)CC2Nc3cccc4cccc(c34)NC2=O)cc1 (configuration not stated)	Sm TGR block 40µM (no result: AmpC inh no detg)
Cc1ccc2nc(Cl)c(C3CC(c4ccco4)=NN3S(C)(=O)=O)cc2c1 (configuration not stated)	Sm TGR block 14µM
CCOc1ccccc1NS(=O)(=O)c1c(C)nc2sccn2c1=O	none (no result: AmpC inh no detg)
COc1ccc(N2CCN(C(=O)c3ccc(C)c(NC(=O)c4ccco4)c3)CC2)cc1	Sm TGR block 1.78µM
NS(=O)(=O)c1ccc(CNC(=O)/C=C/c2ccco2)cc1	Sm TGR block 1.6µM
CCOc1ccc(C(CC(=O)O)N2Cc3ccccc3C2=O)cc1OC (configuration not stated)	none (no result: AmpC inh no detg)
Cc1ccc(C)c(N2CCN(S(=O)(=O)c3ccc4[nH]c5c(c4c3)CCCCC5)CC2)c1	none (no result: AmpC inh no detg)
CCC(Cc1ccccc1)NC(=O)CCc1ccccc1 (configuration not stated)	none
O=C(Cn1c(=O)c(C(F)(F)F)nc2ccccc21)Nc1ccc(Br)cc1F	none (no result: AmpC inh no detg)
CC(=O)N(Cc1cccnc1)c1nc2c(C)cc(C)cc2s1	none (no result: AmpC inh no detg)
N#Cc1c(-c2ccco2)cc(-c2cccnc2)nc1N	Sm TGR block 11µM
Cc1ccc2c(c1)C(=O)N1[C@H]3c4ccccc4OC[C@@H]3[C@H](c3ccccc3)[C@]1(C)C(=O)N2	none (no result: Sm TGR block, AmpC detergent)
CCOC1(NC(=O)c2ccccc2)C(C)=CC(=O)C=C1C	Sm TGR block 25µM
CN1CCN(C(=O)C2CCC(=O)N(Cc3cccc(C(F)(F)F)c3)C2)CC1 (configuration not stated)	Sm TGR block 7.94µM
O=C1NC(=O)C(=Cc2coc3ccc(O)cc3c2=O)C(=O)N1	Sm TGR block inconclusive
Cc1sc2ccccc2[n+]1CCC(C)S(=O)(=O)[O-] (configuration not stated)	Sm TGR block 2µM, AmpC detergent inconclusive
Cc1ccnc(NC(c2cccc(O)c2)c2ccc3ccc(C)nc3c2O)c1 (configuration not stated)	Sm TGR block 1.6µM (no result: AmpC inh no detg)
COc1ccc(Cl)cc1NC(=O)COC(=O)c1ccc(Cl)nc1	AmpC detergent inconclusive
NS(=O)(=O)c1ccc(N2N=C(c3ccccc3)CC2c2ccccc2)cc1 (configuration not stated)	AmpC inh no detg inconclusive
Oc1c(Cl)cc(Cl)c2c1NCCC2	Sm TGR block 1µM
CCc1ccc(NC(=O)CNC(=O)[C@@H]2Cc3ccccc3CN2C(=O)OC(C)(C)C)cc1	none
COc1ccc(-c2csc(NC(=S)NC(=O)/C=C/c3ccco3)n2)cc1OC	none
CC1(C)CC(=O)C(N=Nc2ccc(Br)cc2)=C(O)C1	none
Cc1ccc(S(=O)(=O)N(C)C)cc1NC(=O)c1cc(S(=O)(=O)N2CCCCC2)ccc1N1CCOCC1	none
O=C(CSc1ccc2c(c1)OCCO2)NCc1ccco1	Sm TGR block 20µM
Nc1nc(SCc2ccc(Cl)c(Cl)c2)n[nH]1	none
COc1ccc(N(CCC#N)C(=O)/C(C#N)=C\c2cccs2)cc1	none
Cc1ccc2nc(NC(=O)C3CCN(S(=O)(=O)c4cccs4)CC3)sc2c1	none
O=S(=O)(Nc1cccc(Cl)c1)c1cccc(-n2cnnn2)c1	none (no result: Sm TGR block, AmpC detergent)
O=C(COc1coc(CN2CCCc3ccccc32)cc1=O)Nc1cccc([N+](=O)[O-])c1	none
O=C(O)c1cccc2c1C(=O)c1ccccc1C2=O	none
CC(Oc1ccc(Br)cc1)C(=O)Nc1ccc(N2CCOCC2)cc1N1CCOCC1 (configuration not stated)	none
CN(C(=O)CCS(=O)(=O)c1ccc2c(c1)oc(=O)n2C)C1CCCCC1	none
O=C(c1ccccc1)N(Cc1cccc(Br)c1)C1CCS(=O)(=O)C1 (configuration not stated)	none
COc1ccc(N2CCN(CCCNC(=O)c3c(C)nn(-c4ccc(F)cc4)c3-n3cccc3)CC2)cc1	none (no result: AmpC inh no detg)
CCOc1ccc(NC(=O)C2C3CCC4C(CCC32)C4(Cl)Cl)cc1 (configuration not stated)	Sm TGR block inconclusive
CCOC(=O)C1(CCCc2ccccc2)CCN(C(=O)c2cc(C)nn2CC)CC1	none
Cc1cccc2cc(/C=C/C(=O)c3ccco3)c(Cl)nc12	Sm TGR block 7.9µM
COc1ccc(CN2C=C3C(=O)C(C)(OC(=O)CCc4ccccc4)C(=O)C=C3C=C2c2ccc(C#N)cc2)cc1 (configuration not stated)	none
Cn1ccc(-c2ccccc2)n1	none
CC(C)C[C@@H](CN(C)N=O)N(C[C@H](Cc1ccccc1)N(CCc1ccccc1)N=O)N=O	Sm TGR block 39.8µM
O=C(COC(=O)c1ccccc1C(=O)c1ccc(Cl)cc1)NC(c1ccccc1)c1ccccc1	none
COc1cccc(C=NCCCN=Cc2cccc(OC)c2O)c1O	none
Cc1ccc(NC(=O)CSc2nnc3c(n2)[nH]c2ccccc23)cc1	AmpC detergent inconclusive
CCOC(=O)N1CCN(C(=O)CSCc2ccccc2Cl)CC1	none

Assay outcomes (PubChem BioAssay)
